# Assay results published in PubChem BioAssay (Tox21).
# Where “and” joins values, the source holds several entries; their conditions need not be identical. Equal values may be shown once. Unmarked numbers belong to inactive results. Inconclusive results are not listed. Where a call stands in place of a potency, no number is given. Calls of active or inactive are those of the source. Unless noted, calls come from the whole dose curve; as a rule, active = well fitted curve in the direction sought with a large enough effect in the repeat runs; inconclusive = weak or mixed curves; inactive = no such curve, though single readings can be large; an effect the other way counts as inactive or inconclusive.
# Legend:
# [1] = qHTS assay for small molecule agonists of the p53 signaling pathway (AID 651631; calls by dose curve; note: nearly all actives have a fitted effect of over 15% in size; note: potency is the fitted concentration of half-maximal effect)
# Procedure, shortened: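 Read-out is beta-lactamase FRET fluorescence measured 2 h after substrate addition at room temperature, in HCT-116 cells with a p53 response element-driven reporter exposed to compounds for 16 h at 37 °C.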
# [2] = qHTS assay for small molecules that induce genotoxicity in human embryonic kidney cells expressing luciferase-tagged ATAD5 (AID 651632); note: nearly all actives have a fitted effect of over 15% in size
# Procedure, shortened: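 A rise in luciferase signal from ATAD5-tagged HEK293T cells marks genetic stress. Cells were exposed to compounds for 16 hr at 37C, 5% CO2, then luciferase was quantified after a 30 min room-temperature incubation with Amplite.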
# [3] = qHTS assay for small molecule agonists of the p53 signaling pathway - cell viability (AID 651633; calls by dose curve;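 note: p53RE-bla HCT reporter cells with a stable beta-lactamase p53 reporter; series mostly up to about 83 µM; nearly all actives have a fitted effect of over 30% in size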)
# Procedure, shortened: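 p53RE-bla cells were treated with compound for 16 hours at 37 C. Cytotoxicity was then measured as CellTiter-Glo luminescence after 30 min at room temperature.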
# [4] = qHTS assay for small molecules that induce genotoxicity in human embryonic kidney cells expressing luciferase-tagged ATAD5 - cell viability (AID 651634; calls by dose curve; note: nearly all actives have a fitted effect of over 25% in size)
# Procedure, shortened: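 Cytotoxicity counter-readout: after 15.5 hr compound treatment at 37C, live-cell protease activity in ATAD5-luciferase HEK293T cells measured by CellTiter-Fluor fluorescence, 30 min development at 37C.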
# [5] = qHTS assay for small molecule disruptors of the mitochondrial membrane potential - cell viability (AID 720634; calls by dose curve;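 note: human HepG2 liver cancer cells; series mostly up to about 83 µM; nearly all actives have a fitted effect of over 20% in size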)
# Procedure, shortened: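 Cytotoxicity was quantified from ATP content by CellTiter-Glo luminescence in the same wells as the MMP dye read-out. HepG2 (2,000 cells/well) were plated overnight and exposed to compounds for 1 hr at 37 C.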
# [6] = qHTS assay for small molecule disruptors of the mitochondrial membrane potential (AID 720635)
# Procedure, shortened: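 HepG2 cells exposed to compound 1 hr at 37C, then Mito-MPS dye 30 min. Ratio read of aggregate (540/590 nm) versus monomer (490/535 nm) fluorescence.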
# [7] = qHTS assay to test for compound auto fluorescence at 590 nm (red) in HepG2 cells (AID 720674)
# Procedure, shortened: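 HepG2 cells, 2,000 per well in MEM with 10% FBS, attached overnight at 37 C, then got 23 nL compound or DMSO. After 1 hr at 37 C, 5% CO2, red fluorescence was read at 540/590 nm against Rose Bengal sodium as reference.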
# [8] = qHTS assay to test for compound auto fluorescence at 535 nm (green) in HepG2 cells (AID 720675)
# [9] = qHTS assay to test for compound auto fluorescence at 460 nm (blue) in HEK293 cells (AID 720678)
# Procedure, shortened: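 Intrinsic compound fluorescence is recorded in live HEK293 cultures after overnight incubation at 37C, 5% CO2, using excitation 405 nm and emission 460 nm. Values are referenced to triamterene.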
# [10] = qHTS assay to test for compound auto fluorescence at 590 nm (red) in HEK293 cells (AID 720679)
# Procedure, shortened: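 Red autofluorescence, HEK293 cells: 2,000 cells/well; attach 4-5 hr 37C; add 23 nL cpd or DMSO; incubate o/n 37C 5% CO2; read Ex540/Em590; Rose Bengal sodium reference.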
# [11] = qHTS assay to test for compound auto fluorescence at 535 nm (green) in HEK293 cells (AID 720680)
# [12] = qHTS assay to test for compound auto fluorescence at 460 nm (blue) in HEK293 cell free culture (AID 720681)
# Procedure, shortened: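 Compounds were added to cell-free DMEM with 10% FBS and fluorescence read directly. The blue channel used 405 nm excitation and 460 nm emission, with triamterene as the reference fluorophore.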
# [13] = qHTS assay to test for compound auto fluorescence at 535 nm (green) in HEK293 cell free culture (AID 720682)
# Procedure, shortened: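 Fluorescein serves as the green reference fluorophore; each compound's intrinsic emission at 535 nm (excitation 485 nm) is reported as an equivalent amount of that dye, measured in serum-containing DMEM without cells.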
# [14] = qHTS assay to test for compound auto fluorescence at 590 nm (red) in HEK293 cell free culture (AID 720683)
# Procedure, shortened: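 Cell-free wells of DMEM with 10% FBS received compound, and intrinsic fluorescence was read at excitation/emission 540/590 nm. Values expressed as equivalence to Rose Bengal sodium.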
# [15] = qHTS assay to test for compound auto fluorescence at 590 nm (red) in HepG2 cell free culture (AID 720684)
# Procedure, shortened: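 Auto fluorescence equivalency versus Rose Bengal sodium, red channel Ex/Em 540/590 nm; compounds in cell-free MEM/10% FBS; DMSO vehicle control.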
# [16] = qHTS assay to test for compound auto fluorescence at 460 nm (blue) in HepG2 cell free culture (AID 720685)
# Procedure, shortened: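 Cell-free plates of MEM plus 10% FBS received 23 nL compound or DMSO vehicle; blue-channel (405/460 nm) intensity scored against triamterene as reference fluorophore.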
# [17] = qHTS assay to test for compound auto fluorescence at 535 nm (green) in HepG2 cell free culture (AID 720686)
# [18] = qHTS assay to test for compound auto fluorescence at 460 nm (blue) in HepG2 cells (AID 720687)
# Procedure, shortened: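 HepG2 cells in MEM with 10% FBS, attached overnight at 37 C, were exposed to compound or DMSO for 1 hr at 37 C, 5% CO2. Blue fluorescence was read at 405/460 nm, with triamterene as reference fluorophore.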
# [19] = biological target: Glucocorticoid receptor (Homo sapiens) (UniProt P04150); assay: qHTS assay to identify small molecule agonists of the glucocorticoid receptor (GR) signaling pathway (AID 720691; active = well fitted activation curve with a large enough effect in the signal ratio in the repeat runs, not every such curve was filed as active; the % refers to the signal ratio)
# Procedure, shortened: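 Agonist-mode qHTS in HeLa cells stably expressing a glucocorticoid-response-element beta-lactamase reporter. Fluorescence intensity read with FRET substrate (2 h, room temperature) after 18 h compound treatment at 37 C.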
# [20] = biological target: Glucocorticoid receptor (Homo sapiens) (UniProt P04150); assay: qHTS assay to identify small molecule antagonists of the glucocorticoid receptor (GR) signaling pathway (AID 720692; active = well fitted inhibition curve with a large enough effect in the signal ratio in the repeat runs, not every such curve was filed as active; the % refers to the signal ratio)
# Procedure, shortened: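 Inhibition of dexamethasone-driven (5 nM final) beta-lactamase expression was measured in GRE-reporter HeLa cells over 18 h at 37C. Fluorescence was read after 2 h with the B/G FRET substrate at room temperature.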
# Glucocorticoid receptor (Homo sapiens), sequence (P04150 whole entry, looked up): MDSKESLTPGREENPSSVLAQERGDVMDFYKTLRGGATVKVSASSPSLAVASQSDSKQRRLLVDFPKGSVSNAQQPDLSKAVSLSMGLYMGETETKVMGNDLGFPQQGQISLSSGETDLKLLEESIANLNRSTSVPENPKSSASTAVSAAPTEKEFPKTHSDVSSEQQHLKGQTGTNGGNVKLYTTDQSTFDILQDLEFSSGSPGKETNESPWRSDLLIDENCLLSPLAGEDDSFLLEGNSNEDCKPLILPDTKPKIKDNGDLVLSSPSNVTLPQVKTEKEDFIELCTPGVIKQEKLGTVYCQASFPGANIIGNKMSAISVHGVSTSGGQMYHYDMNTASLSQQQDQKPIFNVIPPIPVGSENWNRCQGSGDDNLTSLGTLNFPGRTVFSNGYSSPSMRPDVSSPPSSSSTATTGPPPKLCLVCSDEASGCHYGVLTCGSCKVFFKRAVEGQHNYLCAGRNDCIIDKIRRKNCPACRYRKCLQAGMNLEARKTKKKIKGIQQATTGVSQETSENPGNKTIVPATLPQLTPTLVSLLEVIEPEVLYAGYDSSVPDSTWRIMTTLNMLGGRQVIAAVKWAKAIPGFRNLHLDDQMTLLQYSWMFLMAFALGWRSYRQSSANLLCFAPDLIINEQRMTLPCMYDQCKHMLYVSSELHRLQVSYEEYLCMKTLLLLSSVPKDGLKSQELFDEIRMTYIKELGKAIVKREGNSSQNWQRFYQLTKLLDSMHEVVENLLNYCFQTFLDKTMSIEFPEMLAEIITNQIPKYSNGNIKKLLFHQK
smiles,measurement,setting,value
CC(C)CCCCCCN,Potency,[1],inactive
same,Potency,[2],inactive
same,Potency,[3],inactive
same,Potency,[4],inactive
same,Potency,[5],inactive
same,Potency,[6],inactive
same,outcome,[7],inactive
same,outcome,[8],inactive
same,Potency,[9],inactive
same,outcome,[10],inactive
same,outcome,[11],inactive
same,Potency,[12],inactive
same,outcome,[13],inactive
same,outcome,[14],inactive
same,outcome,[15],inactive
same,Potency,[16],inactive
same,outcome,[17],inactive
same,Potency,[18],inactive
same,Potency,[19],inactive
same,Potency,[20],inactive
Nc1nc(F)nc2c1ncn2[C@@H]1O[C@H](CO)[C@@H](O)[C@@H]1O,Potency,[1],13.3 µM (active) and 8.41 µM (active)
same,Potency,[2],inactive
same,Potency,[3],inactive
same,Potency,[4],inactive
same,Potency,[5],inactive
same,Potency,[6],inactive
same,outcome,[7],inactive
same,outcome,[8],inactive
same,Potency,[9],inactive
same,outcome,[10],inactive
same,outcome,[11],inactive
same,Potency,[12],inactive
same,outcome,[13],inactive
same,outcome,[14],inactive
same,outcome,[15],inactive
same,Potency,[16],inactive
same,outcome,[17],inactive
same,Potency,[18],inactive
same,Potency,[19],inactive
same,Potency,[20],inactive
CC1=CC(C)C(C=O)C(C)C1 (stereo unspecified),Potency,[1],inactive
same,Potency,[2],inactive
same,Potency,[3],inactive
same,Potency,[4],inactive
same,Potency,[5],inactive
same,Potency,[6],inactive
same,outcome,[7],inactive
same,outcome,[8],inactive
same,Potency,[9],inactive
same,outcome,[10],inactive
same,outcome,[11],inactive
same,Potency,[12],inactive
same,outcome,[13],inactive
same,outcome,[14],inactive
same,outcome,[15],inactive
same,Potency,[16],inactive
same,outcome,[17],inactive
same,Potency,[18],inactive
same,Potency,[19],inactive
same,Potency,[20],inactive
CCCC(C)C(=O)O (stereo unspecified),Potency,[1],inactive
same,Potency,[2],inactive
same,Potency,[3],inactive
same,Potency,[4],inactive
same,Potency,[5],inactive
same,outcome,[7],inactive
same,outcome,[8],inactive
same,Potency,[9],inactive
same,outcome,[10],inactive
same,outcome,[11],inactive
same,Potency,[12],inactive
same,outcome,[13],inactive
same,outcome,[14],inactive
same,outcome,[15],inactive
same,Potency,[16],inactive
same,outcome,[17],inactive
same,Potency,[18],inactive
CCCCCCC(CCCCCCCCCCC(=O)OCC(COC(C)=O)OC(C)=O)OC(C)=O (stereo unspecified),Potency,[1],inactive
same,Potency,[2],inactive
same,Potency,[3],inactive
same,Potency,[4],inactive
same,Potency,[5],inactive
same,Potency,[6],inactive
same,outcome,[7],inactive
same,outcome,[8],inactive
same,Potency,[9],inactive
same,outcome,[10],inactive
same,outcome,[11],inactive
same,Potency,[12],inactive
same,outcome,[13],inactive
same,outcome,[14],inactive
same,outcome,[15],inactive
same,Potency,[16],inactive
same,outcome,[17],inactive
same,Potency,[18],inactive
same,Potency,[19],inactive
O=C1C(CCS(=O)c2ccccc2)C(=O)N(c2ccccc2)N1c1ccccc1 (stereo unspecified),Potency,[1],inactive
same,Potency,[2],inactive
same,Potency,[3],inactive
same,Potency,[4],inactive
same,Potency,[5],inactive
same,Potency,[6],inactive
same,"fluorescence, relative to Rose Bengal",[7],-0.0311% [at 18.6 µM]
same,"fluorescence, % of fluorescein control",[8],-0.114% [at 18.6 µM]
same,"fluorescence, % of triamterene",[9],-0.0077% [at 18.6 µM]
same,"fluorescence, % of fluorescent control",[10],0.179% [at 18.6 µM]
same,"fluorescence, % of fluorescein",[11],-0.11% [at 18.6 µM]
same,"fluorescence, % of fluorescent control",[12],0.0823% [at 18.6 µM]
same,activity change,[13],0.112% [at 18.6 µM]
same,"fluorescence, % of fluorescent control",[14],0.107% [at 18.6 µM]
same,"fluorescence, % of Rose Bengal",[15],-0.0469% [at 18.6 µM]
same,"fluorescence, % of fluorescent control",[16],-0.0192% [at 18.6 µM]
same,"fluorescence, % of fluorescein control",[17],-0.0165% [at 18.6 µM]
same,"fluorescence, % of fluorescent control",[18],-0.182% [at 18.6 µM]
same,Potency,[19],inactive
same,Potency,[20],inactive
